Source: PubChem BioAssay AID1566 (Sanford-Burnham Center for Chemical Genomics, 2009)
“And” between values parts separate entries of the source, which are not always exact repeats. Identical values can stand only once. The whole screen tested about 290,000 compounds, of which about 1,800 (0.62%) were called active. Cut-off read from the data, not from the text of the source: active = inhibition above about 50%; inactive = the rest. What follows is part of a selection rich in actives, with near analogues and random picks from the rest.

Assay: inhibition of NOD2-driven NF-kB reporter – cell-based, luminescence, uHTS, HEK293 (AID 1566)
Details: HEK293 NOD2/NF-kB luciferase reporter, at 4 µM, hits give high values

Row | SMILES | inhibition
1 | CC1(C)Cc2c(sc(NC(=O)c3ccccc3)c2C(=O)O)CO1 | -27.1% (inactive)
2 | COc1ccc(C(=O)Nc2sc3c(c2C(=O)O)CC(C)(C)OC3)cc1 | 8.8% (inactive)
3 | COc1cc(/C=C2/CC/C(=C/c3ccc(O)c(OC)c3)C2=O)ccc1O | -69.1% (inactive)
4 | O=C(COc1ccccc1)Nc1ccncc1 | 5.2% (inactive)
5 | O=C(c1ccncc1)c1ccc(NS(=O)(=O)c2ccc(Br)s2)cc1 | 23.1% (inactive)
6 | Cc1csc2c(NC3CCN(Cc4ccccc4)CC3)ncnc12 | 34.1% (inactive)
7 | Cc1cc(C=C2C(=O)c3ccccc3C2=O)c(C)n1-c1cccc(C(=O)O)c1 | -11.1% (inactive)
8 | COC(=O)CCn1nnc(-c2ccc(C)cc2)n1 | -23.2% (inactive)
9 | CCc1ccc(-c2nc(CSCC(=O)NCc3ccco3)c(C)o2)cc1 | 50% (active)
10 | COC(=O)Cc1cc(=O)[nH]c(Nc2nc3ccccc3o2)n1 | -8.6% (inactive)
11 | Cc1sc2ncnc(NCC(c3ccccc3)N(C)C)c2c1C (stereo unspecified) | 10.2% (inactive)
12 | COc1ccc(OC(=O)Nc2ccccc2)cc1 | -3.6% (inactive)
13 | COc1cc(/C=C2/SC(=O)NC2=O)ccc1OCc1ccccc1 | -9.8% (inactive)
14 | O=C(CSc1nn(-c2ccc(F)cc2)c(=S)s1)N1CCN(C(=O)c2ccco2)CC1 | 4.8% (inactive)
15 | CCn1c(SCC(=O)N2CCN(c3ccccc3)CC2)nnc1-c1c[nH]c2ccccc12 | 6.3% (inactive)
16 | Cc1cc(-n2c(C)cc(C(=O)CSc3nc4ccccc4c(=O)n3Cc3ccco3)c2C)no1 | 18.1% (inactive)
17 | Nc1ccc(S(=O)(=O)O)cn1 | 7.7% (inactive) and 2.4% (inactive)
18 | COCCCN=C1NN=C(c2cc(C)n(Cc3ccco3)c2C)CS1 | -60.2% (inactive)
19 | COc1ccc(-c2nn(-c3ccccc3)cc2/C=N/N2C(=O)CSC2=S)cc1 | 51.5% (active)
20 | Cc1cccc(-c2cc3c(N=O)c4ccccc4c-3n[nH]2)c1 | -162% (inactive)
21 | CC(C)C(NC(=O)C(NC(=O)C1O[C@@H]2OC(C)(C)O[C@@H]2[C@H]2OC(C)(C)O[C@@H]12)C(C)C)C(=O)O (stereo partly specified) | 20% (inactive)
22 | COc1cccc(/C=N/Nc2ccc(C(=O)O)cc2)c1O | 82.8% (active)
23 | COc1cc(C(=O)Nc2ccccc2N2CCOCC2)ccc1OCc1c(C)noc1C | 1.5% (inactive)
24 | Cc1ccc2[nH]cc(/C=C/c3cc[n+](C)cc3)c2c1 | 48% (inactive)

Row | SMILES | inhibition
25 | O=[N+]([O-])c1cccc2ccc(/C=C/c3cccc(Br)c3)nc12 | -19% (inactive)
26 | Cc1noc(C)c1CSCC(=O)OCC(=O)NC1CCCCC1 | 1.1% (inactive)
27 | O=C(COc1ccc(Cl)cc1Cl)Nc1ccccn1 | 62.1% (active)
28 | Cc1ccc(SCC2(O)CCN(S(=O)(=O)c3ccc(Cl)cc3)CC2)cc1 | 17.7% (inactive)
29 | Cc1nc2sc(-c3ccccc3)cc2c(=O)n1N | -41.2% (inactive)
30 | COc1ccccc1C1(O)C(=O)Nc2ccccc21 (stereo unspecified) | 24.1% (inactive)
31 | Cc1cc2ncn(C3CC(=O)N(C)C3=O)c2cc1C (stereo unspecified) | 10.1% (inactive)
32 | Cc1nc2cc(-c3ccccc3)sc2c(=O)n1N | 54.8% (active)
33 | CC(c1cccnc1)N(C(=O)Nc1ccccc1)C1CCCCC1 (stereo unspecified) | -11.5% (inactive)
34 | COc1ccccc1N1CCN(C(=O)C2CCN(S(=O)(=O)c3ccc4c(c3)CC(C)N4C(=O)C3CC3)CC2)CC1 (stereo unspecified) | 27% (inactive)
35 | CCC(C)[C@H](NC(=O)C1CC(=O)N(c2ccc(OC)cc2)C1)C(=O)N1CCCCC1 (stereo partly specified) | 12.9% (inactive)
36 | Cc1ccc(C(C#N)c2ccc3c(C(F)(F)F)cc(C(F)(F)F)nc3n2)cc1 (stereo unspecified) | 19.1% (inactive)
37 | CCOC(=O)C1CCCN(S(=O)(=O)c2ccc(OC)c3ccccc23)C1 (stereo unspecified) | 8.9% (inactive)
38 | CC1CCc2c(sc3ncnc(N4CCOCC4)c23)C1 (stereo unspecified) | 26% (inactive)
39 | Cc1cc([N+](=O)[O-])ccc1NC(=O)C(C)N1CCN(c2ccccn2)CC1 (stereo unspecified) | 12% (inactive)
40 | C=CCc1cccc2cc(C(=O)Nc3cccc(C(=O)O)c3)c(=O)oc12 | -0.7% (inactive)
41 | COc1cc(CC(=O)Nc2nc(-c3ccc(F)c(F)c3)cs2)cc(OC)c1OC | 58.7% (active)
42 | COCCNC(=O)c1cc2cc3ccc(OC)cc3nc2o1 | 11.5% (inactive)
43 | O=C(N/N=C/c1ccc([N+](=O)[O-])o1)C1CC1 | 23.5% (inactive)
44 | CC(Oc1cc(C(F)(F)F)cc(C(F)(F)F)c1)C(=O)NC(N)=O (stereo unspecified) | 11.1% (inactive)
45 | CC(C)Cc1ccc(C(C)C(=O)Nc2ccccc2O)cc1 (stereo unspecified) | 22.9% (inactive)
46 | Cc1cc(C)nc(SCC(=O)Nc2ccnc3ccccc23)n1 | 50.5% (active)
47 | Cc1ccc(S(=O)(=O)N(CC(=O)NCCSCc2ccco2)c2ccc(F)cc2)cc1 | -2.2% (inactive)
48 | NC(=O)c1ccc(NC(=O)Cc2csc(-c3ccccc3)n2)cc1 | 8% (inactive)

Row | SMILES | inhibition
49 | CC(C)c1ccc(C(C)NCCS(=O)(=O)c2ccc(Cl)cc2)cc1 (stereo unspecified) | 14.9% (inactive)
50 | Cc1ccc(C(=O)O/N=C(/c2nonc2N)N(C)C)cc1 | 12.2% (inactive)
51 | COc1ccc(-c2noc(CCCC(=O)O)n2)cc1 | 57.7% (active)
52 | Cc1cccc2sc(NC(=O)CSc3nnnn3C)nc12 | -7% (inactive)
53 | Cc1ccc(S(=O)(=O)NNC(=O)c2ccccc2O)cc1 | 8.4% (inactive)
54 | COC(=O)Cc1ccc(NC(=O)c2ccc(C)c(C)c2)cc1 | -48.4% (inactive)
55 | CCOC(=O)c1sc2nc(C)nc(NCc3ccc(Cl)cc3)c2c1C | 51.3% (active)
56 | C/C(=N\Nc1ccc(C)c(Cl)c1)c1ccncc1 | -32.8% (inactive)
57 | CCC(CC)c1nnc(NC(=O)C2CC(=O)N(C3CCCC3)C2)s1 (stereo unspecified) | 8% (inactive)
58 | Cc1cc(C(=O)COC(=O)C2CC2)c(C)n1-c1ccc(F)cc1 | 60.3% (active)
59 | COc1cc2ncnc(NCc3ccco3)c2cc1OC | -78.1% (inactive)
60 | O=C(Nc1ccc(Cl)cc1C(F)(F)F)c1ccccc1Cl | 3.5% (inactive)
61 | O=C(c1ccc2c(=O)n(-c3ccccc3)c(=O)[nH]c2c1)N1CCN(c2ccc(F)cc2)CC1 | 14.2% (inactive)
62 | CCCC(=O)C1=C(O)C(C(=O)OC)C(C)(C)CC1=Nc1cccc2ccccc12 (stereo unspecified) | 13.4% (inactive)
63 | CCOc1ccccc1NC(=S)N(CCN(C)C)C(C)c1ccncc1 (stereo unspecified) | -15.1% (inactive)
64 | O=C(CC1CC2CCC1C2)OCC(=O)c1c[nH]c2ccccc12 (stereo unspecified) | 12.6% (inactive)
65 | COc1ccc(/C=C/c2c(-c3ccc(OC)cc3)oc3ccc(-c4ccc(OC)cc4)cc23)cc1 | 4.5% (inactive)
66 | COC(=O)c1sccc1NC(=O)CSc1ccccc1NS(=O)(=O)c1ccc(Cl)cc1 | 28.6% (inactive)
67 | O=C(/C=C/c1ccccc1)NC(=S)NNC(=O)c1cnccn1 | 20.5% (inactive)
68 | O=C(CSc1nc(-c2ccco2)cc(C(F)(F)F)n1)N1CCSCC1 | 13.4% (inactive)
69 | COc1ccc(C(=O)N/N=C/c2c(CO)cnc(C)c2O)cc1 | -27.8% (inactive)
70 | CC(C)(C)C(=O)Nc1ccc(-c2cnco2)cc1 | 2.7% (inactive)
71 | Cc1nc(NCCc2ccc(S(N)(=O)=O)cc2)c2c(C)c(C)sc2n1 | 45.1% (inactive)
72 | O=C(NC(=S)Nc1nc2c(s1)CCCC2)c1ccccc1 | -7.3% (inactive)

Row | SMILES | inhibition
73 | CC(=O)Nc1ccc(S(=O)(=O)Nc2nc3ccccc3nc2N2CCCC2)cc1 | -6% (inactive)
74 | COc1ccc(S(=O)(=O)N2CCC(N3CCN(c4ccccc4)CC3)CC2)cc1 | 16.7% (inactive)
75 | CCCCn1c(SCC(=O)N2CCC(C)CC2)nc2ccsc2c1=O | -2.9% (inactive)
76 | CC(C)(C)c1cc(-c2n[nH]c(=S)n2-c2ccc(Cl)cc2)n[nH]1 | 6.2% (inactive)
77 | O=C(COc1ccc(Cl)cc1)NNC(=S)NCc1ccccc1 | -20.7% (inactive)
78 | Cc1cc(C(F)(F)F)nc(CCNCc2c(C(=O)N3CCCC3)nc3ccccn23)n1 | 12.8% (inactive)
79 | Cc1nc2ccc(NS(=O)(=O)c3ccc(F)cc3)cc2s1 | 12.4% (inactive)
80 | CCn1cc([N+](=O)[O-])c(C(=O)Nc2nc(-c3ccc(C)c(C)c3)c(C)s2)n1 | 13% (inactive)
81 | Cc1ccc(CNC(=O)c2ccc(NC(=O)C3=CSCCO3)cc2)cc1 | 8.2% (inactive)
82 | CC(C)Cc1nc(N2CCN(C(=O)c3ccco3)CC2)c(C#N)c2c1CCCC2 | 23.8% (inactive)
83 | Cc1cccc(NC(=O)CCSc2ccccc2)c1C | -32.5% (inactive)
84 | CCc1ccc(NC(=O)CC2C(=O)N(c3ccc(C)cc3)C(=O)N2C2CC2)cc1 (stereo unspecified) | -17.1% (inactive)
85 | CCn1c(=O)n(CC)c2cc(S(=O)(=O)N3CCCCC3)c(C)cc21 | -12.1% (inactive)
86 | Cc1nc2nc(SCc3ccc([N+](=O)[O-])cc3)[nH]c2cc1Br | -1% (inactive)
87 | Cc1ccccc1C(=O)N1CCN(C(c2ccccc2)c2ccccc2)CC1 | 46.9% (inactive)
88 | Oc1ccc(-c2nccc(-c3cccs3)n2)cc1 | -139% (inactive)
89 | O=C(CCl)Nc1ccccc1Sc1ccccc1 | -24.6% (inactive)
90 | CCCCCCc1cc2cc(C(N)=O)c(=N)oc2cc1O | 1.5% (inactive)
91 | Cc1ccc(C(=O)N/C(=C\c2ccc(-c3ccccc3[N+](=O)[O-])o2)C(=O)NCCN(C)C)cc1 | 50.5% (active)
92 | CC(=C/c1ccccc1)/C=N/Nc1nc(N2CCOCC2)nc(N2CCOCC2)n1 | -9.3% (inactive)
93 | O=C(O)CSc1ncnc2sc(-c3ccccc3)cc12 | 15.1% (inactive)
94 | CCN(CC)c1ccc(/C=N/N2CCN(Cc3ccccc3Cl)CC2)cc1 | 4.7% (inactive)
95 | O=C(Nc1cccc(-n2cccn2)c1)C1CCCN(Cc2ccc(C#CCCO)cc2)C1 (stereo unspecified) | -17.7% (inactive)
96 | Cc1nn(C)c(C)c1CCC(=O)N1CCCC(C(=O)c2cccc(OC(C)C)c2)C1 (stereo unspecified) | 14.2% (inactive)
